This note sets out measurements from PubChem BioAssay (NCATS).

Each structure is given as a SMILES string. Records with an inconclusive call do not appear. A call without a number means that no potency is given here. Active and inactive are the calls of the source. Calls follow the shape of the dose curve; as a rule, active = well fitted inhibition curve with a large enough effect; inconclusive = small, poorly fitted or top-dose-only effect; inactive = flat fitted curve, though single readings scatter.
Potency is read from the fitted curve at half-maximal effect.

The experiment in a line: qHTS to identify inhibitors of the type 1 interferon - major histocompatibility complex class I in skeletal muscle: primary screen against the NCATS LOPAC collection (AID 1347405).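 Also: lytic HiBiT luminescence reporting HLA-B protein level.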 The following applies: iHSKM muscle cells, IFN-b-induced MHC-I HiBiT luminescence, 24 h; series mostly up to 45.9 µM. An excerpt: Assay Submitter (PI): Travis B. Kinder Ph.D. & James Inglese Ph.D.
Assay Development and Screening Technology Laboratory (ADST)
National Center for Advancing Translational Sciences (NCATS), Rockville, MD
National Institute of Health (NIH), Bethesda, Maryland
Idiopathic inflammatory myopathies, collectively referred to as myositis, are a group of rare autoimmune diseases characterized by skeletal muscle inflammation, weakness, and usually accompanied by systemic pathologies of the skin, lungs, or vasculature. Current immunosuppressive therapies and glucocorticoids are often not curative and are accompanied by harsh side effects, especially in children with juvenile myositis. We initiated a drug repurposing and development program to identify more targeted, less toxic therapeutics to treat myositis. Although its cause is not known, muscle from a subset of patients have an abundance of the inflammatory type 1 interferon (IFN) and a down-stream product major histocompatibility complex class I (MHC class I), which are both thought to contribute to damage and weakness. We conducted quantitative high throughput screening on 6,576 compounds (4,679 unique) through a series of cell-based assays to identify those that inhibit the IFN-stimulated expression of MHC class I in muscle precursor cells (myoblasts). The compound identification and evaluation strategy utilized a primary screen with reporter-tagged MHC class I in genome-engineered myoblasts, ATP content counter screen for viability, HLA-ABC immunofluorescence secondary screen, and HLA-B RT-qPCR tertiary screen.
The primary screen utilized CRISPR/Cas9 genome-engineering of immortalized human myoblasts, C25cl48, where a pro-luminescent reporter HiBit was fused to the C-terminus of endogenous MHC class I allele HLA-B*08:01 (HLA-B HiBit myoblasts). HiBit is an 11 amino acid fragment of NanoLuc luminescent reporter (Promega Corporation), and when complexed to the larger LgBit fragment, the reconstituted enzyme produces light in the presence of furimazine substrate (Schwinn et al., 2018). Briefly, HLA-B HiBit myoblasts were plated into 1536-well plates, treated with 4.0 ng/ml human IFN-beta and 1,280 compounds from the Library of Pharmacologically Active Compounds 1280 library (LOPAC1280, Sigma Aldrich) in a 7-point, 1:4.3 titration with a high final concentration of 46 uM. After 24 hrs of treatment, cells were assayed by Nano-Glo HiBiT Lytic Detection System (Promega) and luminescence measured by a ViewLux 1430 Ultra HTS (Perkin Elmer).
Schwinn MK, Machleidt T, Zimmerman K, Eggers CT, Dixon AS, Hurst R, Hall MP, Encell LP, Binkowski BF, Wood K V. 2018. CRISPR-Mediated Tagging of Endogenous Proteins with a Luminescent Peptide. ACS Chem Biol 13:467-474. doi:10.1021/acschembio.7b00549
PROTOCOL TABLE (as described by Inglese et al., 2007)
SEQUENCE No. (e.g., 1, 2, 3, etc.); […] (e.g., Cells, Incubation, Reagent, etc.); VALUE; DESCRIPTION
1a; Cells; 5 uL; Use a Multidrop Combi (Thermo Scientific) to seed 350 cells/well into nine Greiner 1536 well white/solid bottom, high base, TC plates in 5 ul/well of iHSKM growth medium (GM) without dexamethasone into columns 1+2. Add metal lids with gas-exchange holes
1b; Cells; 5 uL; Use a Multidrop Combi (Thermo Scientific) to seed 350 cells/well into nine Greiner 1536 well white/solid bottom, high base, TC plates in 5 ul/well of iHSKM GM without dexamethasone + 4 ng/ml IFN-b into columns 3 - 48. Add metal lids with gas-exchange holes
2; Incubate; 1 hr; Incubate at 37 C, 5% CO2, 95% RH
3; Compounds; 23 nl; Use Pin Tool (Wako) to transfer DMSO control, ruxolitinib IFN-b inhibitor control [High Concentration = 80 uM final, 16-pt, 1:2 in duplicate], and library compounds in DMSO
4; Incubate; 24 hrs; Incubate at 37 C, 5% CO2, 95% RH
5; Dispense; 2.5 ul; Use BioRAPTR FRD (Beckman Coulter) to add HiBit lytic reagent
6; Incubate; 10 min; Incubate in the dark at ambient temperature for lysis
[…]
A general note: qHTS replaces the single test concentration by a dilution series.
In the case of `COc1ccccc1N1CCN(CCN(C(=O)C2CCCCC2)c2ccccn2)CC1`, the Potency result was “inactive”.
As for `O=C(c1ccccc1)c1ccc2n1CCC2C(=O)O` (stereo unspecified), the entry is “inactive”; as for `CN(C)C(=O)[C@H](O)[C@H](Cc1ccccc1)NC(=O)c1cc2cc(Cl)ccc2[nH]1`, “inactive”.
As for `O=C(CCc1ccc(O)cc1)c1c(O)cc(O)cc1O`, the entry is “inactive”; as for `COc1ccc2cc([C@H](C)C(=O)O)ccc2c1`, “inactive”; as for `O=Nc1c(-c2c(O)[nH]c3cc(Br)ccc23)[nH]c2ccccc12`, 15.8 µM (active).
Under `Cc1cc(Cl)ccc1OCCCC(=O)NO` stands “inactive”; under `CNC[C@H](O)c1ccc(O)c(O)c1`, “inactive”.
On to `C[C@@H](N)C1CCC(C(=O)Nc2ccncc2)CC1` (stereo partly specified), for which the Potency result is “inactive”.
In the case of `Cc1cc(O)c2c(c1)C(=O)c1cc(O)cc(O)c1C2=O`, the Potency entry was “inactive”.
`CC1(C)C(=O)N(CCN2CCC(C(=O)c3ccc(F)cc3)CC2)c2ccccc21`: the Potency entry is “inactive”.
For `O=c1ccc2ccc(O)c(O)c2o1`, the Potency entry was “inactive”.
Under `C[C@H](Cc1ccc(O)c(O)c1)[C@@H](C)Cc1ccc(O)c(O)c1` stands “inactive”; under `Cc1cccc(C#Cc2ccccc2)n1`, “inactive”; under `C[C@@H](c1ncncc1F)[C@](O)(Cn1cncn1)c1ccc(F)cc1F`, “inactive”.
Under `CC(=O)N1CCN(c2ccc(OC[C@H]3CO[C@](Cn4ccnc4)(c4ccc(Cl)cc4Cl)O3)cc2)CC1` stands “inactive”; under `CC(=O)NC[C@H]1CN(c2ccc(N3CCOCC3)c(F)c2)C(=O)O1`, “inactive”.
As for `O=C(O)c1cccnc1Nc1cccc(C(F)(F)F)c1`, the entry is “inactive”; as for `COc1cc2c(cc1OC)C1CC(=O)C(CC(C)C)CN1CC2` (stereo unspecified), “inactive”; as for `NCCCCNCCCN`, “inactive”.
Consider `O=c1c(O)c(-c2cc(O)c(O)c(O)c2)oc2cc(O)cc(O)c12`, for which the Potency entry was “inactive”.
Under `NNc1nncc2ccccc12` stands “inactive”; under `O=c1c(O)c(-c2ccc(O)cc2O)oc2cc(O)cc(O)c12`, “inactive”; under `Clc1ccc2c(N3CCN(CCCN4CCN(c5ccnc6cc(Cl)ccc56)CC4)CC3)ccnc2c1`, “inactive”.
Under `CC1(C)NC(=O)N(c2ccc([N+](=O)[O-])c(C(F)(F)F)c2)C1=O` stands “inactive”.
As for `Cc1c(OCC(F)(F)F)ccnc1CS(=O)c1nc2ccccc2[nH]1` (stereo unspecified), the entry is “inactive”; as for `CCOC(=O)C1=C(O)C(=O)N(Cc2ccccc2)C1`, “inactive”; as for `CN(C)CCCC1(c2ccc(F)cc2)OCc2cc(C#N)ccc21` (stereo unspecified), “inactive”.
On to `O=C1c2c(O)cc(O)cc2OC(c2ccc(O)c(O)c2)C1O` (stereo unspecified), for which the Potency result was “inactive”.
As for `CCOC(=O)C(C)Oc1cccc2c(=O)n(CC(=O)Nc3ccc4c(c3)OCCO4)ccc12` (stereo unspecified), the entry is “inactive”.
As for `c1cnc2cc3c(cc2n1)C1CNCC3C1`, the entry is “inactive”.
